High-throughput results from PubChem BioAssay.
A selection: hits, their analogues and other compounds. The true share with any hit is near 4%.
Mtb betalactam = beta-lactam sensitization of Mtb H37Rv; M. tuberculosis H37Rv growth with meropenem, percent inhibition; inhibition, % at 25 µM; 330,000 compounds, 0.27% hits; AID 434955; call rule not given here;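 also: growth measured after seven days incubation then overnight dye step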
GDH-TPI counter-1 = GDH-TPI coupled enzyme inhibition counter-screen; AID 588335; inhibition, % at 4.8 µM; 360,000 compounds, 1.2% hits; GDH-TPI coupled enzyme counterscreen, NADH absorbance; in the data active = inhibition above about 30%
Mtb FBA inh = inhibits M. tuberculosis FBA enzyme; P9WQA3; purified M. tuberculosis FBA, fluorescence read-out; inhibition, % at 1 µM; 360,000 compounds, 2.3% hits; AID 588726
Rv3671c protease = inhibitors of M. tuberculosis serine protease Rv3671c; inhibition, % at 5.96 µM; 320,000 compounds, 0.048% hits; P9WHR9; in the data active = inhibition above about 38%;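 also: extracellular domain of Rv3671c used as enzyme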
RecA intein inh = inhibitors of M. tuberculosis RecA intein splicing; inhibition, % (test concentration not listed); P9WHJ3; AID 2221; cell-free RecA intein splicing, fluorescence; 290,000 compounds, 0.75% hits; in the data active = inhibition above about 30%
Target sequence (P9WHJ3 whole entry, looked up): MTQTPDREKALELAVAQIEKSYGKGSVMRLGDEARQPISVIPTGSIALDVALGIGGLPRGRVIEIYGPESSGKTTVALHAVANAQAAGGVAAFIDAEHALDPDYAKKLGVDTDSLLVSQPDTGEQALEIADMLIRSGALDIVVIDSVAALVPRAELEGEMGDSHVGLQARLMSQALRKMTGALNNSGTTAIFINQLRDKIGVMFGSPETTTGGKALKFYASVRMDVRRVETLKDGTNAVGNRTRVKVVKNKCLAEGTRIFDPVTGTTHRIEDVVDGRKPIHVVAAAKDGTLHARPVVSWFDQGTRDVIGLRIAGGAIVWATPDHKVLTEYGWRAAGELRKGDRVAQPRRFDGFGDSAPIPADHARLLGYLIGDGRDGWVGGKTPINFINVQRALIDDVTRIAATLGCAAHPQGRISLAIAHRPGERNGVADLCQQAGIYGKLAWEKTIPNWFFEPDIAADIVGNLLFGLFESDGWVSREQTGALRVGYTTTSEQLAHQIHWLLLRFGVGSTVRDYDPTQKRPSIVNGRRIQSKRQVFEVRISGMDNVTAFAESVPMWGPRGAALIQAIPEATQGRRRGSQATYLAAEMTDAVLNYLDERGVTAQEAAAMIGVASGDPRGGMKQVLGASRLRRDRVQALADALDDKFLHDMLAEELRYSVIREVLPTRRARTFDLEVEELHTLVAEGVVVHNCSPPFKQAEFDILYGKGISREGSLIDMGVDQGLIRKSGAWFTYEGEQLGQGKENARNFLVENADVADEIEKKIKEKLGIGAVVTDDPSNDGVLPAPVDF
UGM FP inh = blocks M. tuberculosis UGM enzyme. AID 504406. inhibition, % at 10 µM. purified UGM, fluorescence polarization probe displacement. 320,000 compounds, 0.06% hits; in the data active = inhibition above about 10%, passing the limit was not always enough
Mtb FBA confirm = Mtb FBA inhibition, confirmed; shares compounds with Mtb FBA inh; purified M. tuberculosis FBA, fluorescence read-out; inhibition, % at 1 µM; 5,600 compounds, 78% hits
GDH-TPI counter-2 = inhibits GDH-TPI coupling enzymes, flagging Mtb FBA hits. shares compounds with Mtb FBA inh. GDH-TPI coupled enzyme counterscreen, fluorescence. 5,600 compounds, 81% hits. AID 652141. inhibition, % at 1 µM; in the data active = inhibition above about 10%
Hits are given with their value; - = inactive; ? = inconclusive; . = not tested or not shown; + = active, no number. Rule as the data show it, unless noted: active = inhibition above about 27%; inactive = the rest.

SMILES	Mtb betalactam	GDH-TPI counter-1	Mtb FBA inh	Rv3671c protease	RecA intein inh	UGM FP inh	Mtb FBA confirm	GDH-TPI counter-2
C/C(=N\N(C)C)C1=C(O)c2ccccc2C1=O	-	-	-	-	-	-	.	.
NC(=O)c1cccc(-c2coc3c(C(=O)NCCc4ccccc4)cccc23)c1	.	-	-	.	.	.	.	.
CCOC(=O)C1(C)CCN1C(=O)/C=C/c1ccccc1 (stereo not given)	.	-	-	.	.	.	.	.
COCCNC(=O)c1cc(-c2ccc(-c3ccccc3)cc2)nc2ccccc12	-	-	107.6	-	-	-	+	+
CCCCn1nc2cc(C(=O)NCc3cc(C(F)(F)F)cc(C(F)(F)F)c3)ccc2c1OCC	-	-	-	-	-	-	.	.
COc1ccc(-c2cc3c(=O)n(CC(=O)NCCN4CCCC4)nc(C)n3n2)cc1	-	-	32.3	-	-	-	62.9	53.7
CCOc1cc(/C=N/NC(=O)CCCC(=O)NC2CCCCC2)ccc1O	-	-	56	-	-	-	-	14
CCCCNC(=O)Nc1nnc(-c2ccc(OCC)cc2)o1	-	-	29	-	.	-	70	41
CC(C)(C)NC(=O)CSc1nc(-c2ccccc2)c(-c2ccccc2)[nH]1	?	-	-	-	-	-	.	.
C[C@@H]1CN([C@@H](C)CO)C(=O)c2cc(Br)cnc2O[C@H]1CN(C)C(=O)NC1CCCC1	.	-	-	.	.	.	.	.
O=c1ccc2ccc(OCCOc3cccc(Cl)c3)cc2o1	-	-	49	-	-	-	173	157
Cc1[nH]c(C)c(S(=O)(=O)Nc2cccc(Cl)c2C)c1C(=O)N1CCCC1	-	-	-	-	-	-	.	.
Fc1ccccc1-c1nc(NCC2CC2)nc2ccsc12	.	-	41.9	.	.	.	99.6	83.5
COc1ccc(CCNC(=O)c2ccccc2C(=O)NCCc2ccc(OC)cc2)cc1	-	-	-	-	.	-	.	.
Cc1c(CC(=O)O)c(=O)oc2cc(OCc3ccc(Br)cc3)ccc12	-	-	86	-	-	-	139	122
c1ccc(CNCCc2ccc3c(c2)OCO3)nc1	-	-	-	-	-	-	.	.
COc1ccc(CN(C)CC(=O)Nc2cccc(S(=O)(=O)N3CCCC3)c2)cc1F	-	-	-	-	.	-	.	.
Cc1ccc2nc(NCCC(=O)O)nc(-c3ccccc3)c2c1	-	-	36	-	-	-	48	48
c1ccc2c(c1)COc1c3ncccc3nn1-2	.	-	33	.	.	.	37	32
COc1ccc(C2CC(c3ccccc3Br)=NN2c2ccc(S(N)(=O)=O)cc2)cc1 (stereo not given)	.	-	46	.	.	.	154	77
O=C(Nc1ccc(Cl)cc1)NC1CCCCNC1=O (stereo not given)	-	-	-	-	-	-	.	.
CCCCn1nc2cc(C(=O)NCc3ccc(OC)cc3)ccc2c1OCC	-	-	40	-	-	-	94	85
Cn1c(-c2ccc(Cl)cc2)ccc(C#N)c1=O	-	-	-	-	-	-	.	.
CCC1(CC)NC(=O)N(CC(=O)OC(C)C(=O)Nc2cc([N+](=O)[O-])ccc2OC)C1=O (stereo not given)	?	-	-	-	-	-	.	.
CCOC(=O)NN1C(=O)c2ccccc2NC1C (stereo not given)	-	-	72	-	-	-	146	116
SMILES	Mtb betalactam	GDH-TPI counter-1	Mtb FBA inh	Rv3671c protease	RecA intein inh	UGM FP inh	Mtb FBA confirm	GDH-TPI counter-2
Cc1ccccc1C=Nc1ccccc1C(N)=O	-	-	50	-	-	-	71	57
O=c1cc(-c2ccccc2)oc2ccc(Cl)cc12	.	-	-	.	.	.	.	.
Cc1ccc(-c2cc(C(=O)OCC(=O)NC3CC3)c3ccccc3n2)cc1	-	-	36.5	-	.	.	95.5	81.2
CCOC(=O)c1cn2nc(Oc3ccc(C#N)cc3)ccc2n1	-	-	96	-	-	-	-	-
CC(C)(CNC(=O)c1ccc(-c2ccccc2Cl)o1)N1CCOCC1	-	-	-	-	-	-	.	.
CCOC(=O)c1ccccc1NC(=O)COC(=O)Cc1ccccc1F	.	-	-	.	.	.	.	.
Oc1ccccc1-c1nnc2n1CCCCC2	-	-	-	.	-	-	.	.
Fc1cccc(-n2c(-c3ccco3)nc3nc4ccccc4nc32)c1	-	-	52	-	-	-	73	49
COc1ccc(CCNC(=O)c2cc3c(=O)n4ccccc4nc3n(CC3CCCO3)c2=N)cc1 (stereo not given)	.	-	-	.	.	.	.	.
Cc1cc(OCC(=O)N2CCN(c3ccccc3)CC2)c2c(C)cc(=O)oc2c1	-	-	-	-	-	-	.	.
COc1ccc(C2C(C#N)=C(N)Oc3c2c(-c2ccccc2)nn3-c2ccccc2)c(OC)c1OC (stereo not given)	-	-	-	-	-	.	.	.
O=c1cc(CN2CCc3ccccc32)c2ccc(O)cc2o1	-	-	41	-	.	-	-	-
COc1ccccc1-n1c(SCc2cc(=O)oc3cc(O)ccc23)nc2ccccc2c1=O	-	-	72	-	-	-	-	-
COc1ccc2c(c1)cc(C(=O)O)n2C	-	-	64	-	.	-	+	+
CCOC(=O)c1[nH]c2ccc(OC)cc2c1NC(=O)OC	-	-	38	-	-	-	+	146
COc1ccccc1CNC(=O)Cn1c(=O)c2cccn2c2cccnc21	-	-	-	-	-	-	.	.
COc1ccccc1C=NN=C1c2ccccc2-c2ccccc21	.	-	-	.	.	.	.	.
N#C/C(=C\c1ccc(O)cc1)c1nc2ccccc2o1	-	-	-	-	-	-	.	.
Cc1cc(C)n2c(Br)c(CN3CCCC(C)C3)nc2n1 (stereo not given)	-	-	35	-	.	-	77	58
COc1ccc(OC)c(/C=N/NC(=O)CC(=O)NC2CCCCC2)c1	-	-	105	-	-	-	152	122
Cc1nc(-c2ccccc2)sc1-c1ccn[nH]1	-	-	109.8	-	-	-	32.6	23.9
Cc1ccc(NS(=O)(=O)c2ccc(-c3coc(C)n3)cc2)c(Cl)c1	.	-	-	.	.	.	.	.
CC(Oc1cc2oc(=O)c3c(c2cc1Cl)CCC3)C(=O)N1C[C@H]2C[C@@H](C1)c1cccc(=O)n1C2 (stereo not given in full)	-	-	37	-	-	-	124	111
COc1ccc2[nH]c3c(c2c1)CCNC3=O	-	-	87.6	-	-	-	43.7	35.5
Cc1ccc2nc(NCC(N)=O)nc(-c3ccccc3)c2c1	-	.	.	-	-	-	.	.
CC1(C)S[C@@H]2[C@H](NC(=O)[C@H](N)c3ccccc3)C(=O)N2[C@H]1C(=O)OC1OC(=O)c2ccccc21 (stereo not given in full)	-	-	65.7	-	.	-	+	159.6
COc1ccc(CNC(=O)c2cc3ccccc3oc2=O)cc1	-	-	-	-	-	-	.	.
CC1(C(=O)NS(=O)(=O)C2CC2)CCCN(C(=O)c2cccs2)C1 (stereo not given)	.	-	-	.	.	.	.	.
